VACV Venus inh: vaccinia inhibition (Venus reporter); Vaccinia virus Venus reporter expression, fluorescence; Potency, µM (highest dose often 36.5 µM), for the others: top-dose activity change, negative = inhibition, hits mostly inhibitors; 330,000 tested, 0.46% active; calls by dose curve; tested in A549 cells; note: potency is the fitted concentration of half-maximal effect; nearly all actives have a fitted effect of over 30% in size
LASV entry inh: Lassa virus entry inhibition | Lassa virus pseudotype entry inhibition, cell reporter | Potency, µM (highest dose often 37.9 µM), inactives show at the top dose activity change, negative = inhibition, most hits filed as inhibitors | 300,000 tested, 1.2% active | AID 540256; calls by dose curve; tested in HEK293 cells; note: potency is the fitted concentration of half-maximal effect; nearly all actives have a fitted effect of over 50% in size
FMDV antiviral: antivirals against foot and mouth disease virus; Potency, µM (highest dose often 57.9 µM), for the others: at the top dose activity change, negative = inhibition, most hits filed as inhibitors; 410,000 tested, 1.2% active; FMDV antiviral cell-based qHTS; calls by dose curve; tested in HEK293T cells; note: read-out not given here; potency is the fitted concentration of half-maximal effect; nearly all actives have a fitted effect of over 45% in size
HCMV inh: blocks human cytomegalovirus replication; HFF cells, HCMV-luciferase reporter, 72 h; hits give low values; activity change, negative = inhibition, % at 57.5 µM; 410,000 tested, 4.5% active; AID 1259415; in the data active = activity change below about -60%; inconclusive = no clear call, values can overlap the other calls; inactive = above about -39%
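Compounds were evaluated in HFFs infected with an HCMV luciferase reporter virus (MOI 1 PFU/cell). Luciferase in lysates collected 72 h post infection served as the replication measure.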
Marburg entry inh: blocks Marburg virus binding to or entry into cells | AID 540276 | Marburg virus pseudotyped entry inhibition, cell reporter | Potency, µM (titrated, usually from 37.8 µM), for the others: top-dose activity change, negative = inhibition, usual class: inhibitors | 300,000 tested, 1.8% active; calls by dose curve; tested in HEK293 cells; note: potency is the fitted concentration of half-maximal effect
Vaccinia mCherry: vaccinia inhibition (mCherry reporter); Potency, µM (titrated, usually from 36.5 µM), without a hit: top-dose activity change, negative = inhibition, hits mostly inhibitors; Vaccinia virus mCherry reporter infection, fluorescence; 310,000 tested, 0.63% active; calls by dose curve; tested in A549 cells; note: potency is the fitted concentration of half-maximal effect; nearly all actives have a fitted effect of over 35% in size
Numbers without * were called inactive; i = inactive; ? = inconclusive; · = not tested or not shown; + = active, no number; ! = not active in a repeat; [ ] = dose if it differs, or a comment. In the library only some 6.5% were active in any assay of this set; here they are far more common. % is set by controls: 0 for no effect and ±100 for the full control effect.

SMILES	VACV Venus inh	LASV entry inh	FMDV antiviral	HCMV inh	Marburg entry inh	Vaccinia mCherry
O=C(Nc1cccc(Cl)c1)Nc1ccc(Br)cc1F	?	?	-19%	-69*	?	?
Cc1cccc(N2CCN(C(=O)C3CCN(c4ncnc5c4nc4n5CCCCC4)CC3)CC2C)c1 (centres undefined)	?	10µM*	32µM*	-96*!	?	?
Oc1ccccc1-c1cc(-c2ccccc2Cl)[nH]n1	?	10µM*	-20%	135	-16%	?
Cc1nc2scc(C)n2c(=O)c1S(=O)(=O)Nc1ccc(N2CCN(S(C)(=O)=O)CC2)cc1	-19%	-17%[46.1 µM]	?	-83*!	?	-23%
CCCCCc1cc(=O)oc2c(C(CCN3CCCCC3)c3cc(OC)c(OC)c(OC)c3)c(OC)cc(OC)c12 (centres undefined)	16µM*	·	?	-11	·	?
CCc1ccc(NC(=O)CC2C(=O)N(c3cccc(C)c3)C(=O)N2Cc2cccc(OC)c2)cc1 (centres undefined)	-20%	?	-19%	-24	·	-25%
O=C(C1COc2ccccc2O1)N(Cc1cccnc1)c1nc2ccc(F)cc2s1 (centres undefined)	-10%	?	17%	126	·	i
CSc1ncccc1C(=O)NCC1Cc2cc(F)cc(-c3cncnc3)c2O1 (centres undefined)	-2%	·	-22%	·	·	-12%
COc1ccc(C(C#N)=C2C=CC(=NO)C=C2)cc1	39%[7.34 µM]	?	10%	-24	?	-13%[7.34 µM]
CC1CCCCC1N(C)C1CCN(C(=O)CNC(=O)/C=C/c2cccc(Cl)c2)CC1 (centres undefined)	·	·	-2%	-100*	·	·
COc1ccc(NC(=O)/C(C#N)=C/c2ccc(Sc3nncn3C)c([N+](=O)[O-])c2)cc1	-26%	4%[46.1 µM]	32µM*	28	?	-17%
C[C@@H]1CN(Cc2ccc3c(c2)CN(Cc2cn[nH]c2-c2ccccc2)CCO3)C[C@H](C)O1	-5%	·	-8%	·	·	-14%
COc1cc(C)c(Cl)cc1S(=O)(=O)n1ccnc1C	-16%	1%	·	-16	13%	-19%
COc1ccc2c(c1)C(=O)[C@@H](O)[C@H](c1ccc(OC)c(Br)c1)O2	?	?	21%	·	5%	4µM*
CCOc1cc(CNc2ccc(O)cc2)cc(Br)c1OCc1ccccc1	?	-7%[46.1 µM]	?	-104*	?	?
O=C(N/N=C/c1cc([N+](=O)[O-])ccc1O)c1c[nH]c2ccccc12	-3%	·	-17%	2	·	?
CC(C)CCNC(=S)Nc1ccc([N+](=O)[O-])cc1	?	?	12%	-98*	?	?
CC1(C(=O)NS(=O)(=O)C2CC2)CCCN(C(=O)c2cccs2)C1 (centres undefined)	11%	·	4%	-61*	·	37%
O=[N+]([O-])c1ccc(Sc2ccccc2Cl)nc1	·	-2%	-22%	-27	?	·
Cc1ccc(S(=O)(=O)NCCOCCNS(=O)(=O)c2ccc(C)cc2)cc1	·	1%	6%	-12	1%	·
CC[n+]1c(-c2ccccc2)csc1Nc1c(C)n(C)n(-c2ccccc2)c1=O	·	·	-15%	-39	·	·
COC(=O)C(Cc1c[nH]c2ccccc12)NC(=O)c1cccs1 (centres undefined)	·	·	49%	62	·	·
COc1ccc(N2CCN(C(=O)c3ccc4c(=O)n(CCc5ccc(OC)c(OC)c5)c(=O)[nH]c4c3)CC2)cc1	-14%	-26%	28µM*	-37	11µM*	-22%
CCCOc1ccc(/C=N/Nc2cccc([N+](=O)[O-])c2)c(O)c1	?	?	6%	?	?	?
COc1ccc(OC)c(NC(=O)c2nnn(CC(=O)Nc3ccc(C(C)C)cc3)c2N)c1	-11%[7.34 µM]	?	-13%	-63*	·	-17%[7.34 µM]
SMILES	VACV Venus inh	LASV entry inh	FMDV antiviral	HCMV inh	Marburg entry inh	Vaccinia mCherry
Cc1c(OCC(=O)NCCCN2CCCC2=O)ccc2c3c(c(=O)oc12)CCCC3	·	·	-23%	+	·	·
CCOCCCNC(=O)c1cc(=O)n(Cc2cccc(C)c2)c2ccccc12	-24%	·	-29%	-62*	?	-15%
COC(=O)c1cc2oc3ccccc3c2n1Cc1nc(-c2cccc(Cl)c2)oc1C	1%	·	-17%	4	-2%[46.1 µM]	-7%
COc1ccc(CN(C)C(=O)c2cccc(C(=O)N(C)Cc3ccc(OC)cc3)c2)cc1	·	·	-24%	-71*	1%	·
COc1ccc(O)c(O)c1/C=C1\[C@@H](C)CCC2C(C)(C)CCC[C@]12C (some centres undefined)	·	·	·	3	·	·
Cn1cccc1-c1cc2n(n1)CCC(=O)N2CCCC(=O)NCc1cccc(Cl)c1	13%	-7%[46.1 µM]	-3%	0	·	-1%
CC1CC(C)CN(S(=O)(=O)c2ccc(C(=O)N(C)Cc3ccccc3)cc2)C1 (centres undefined)	·	·	0%	-65*	·	·
CC1=NOC(=O)/C1=C/c1ccc(O)cc1	-6%	2%	-10%	-12	4%[46.1 µM]	-18%
Cc1ccc2c(Cl)cc(Cl)c(O)c2n1	?	?	10µM*!	-75*	11µM*	?
COc1cc(CN2CCCC(n3cc(C(=O)N4CCCCC4)nn3)C2)cc(OC)c1 (centres undefined)	-28%	·	-11%	·	·	-26%
CC(=O)C1=C(C)NC(SCC(=O)c2ccc(Cl)cc2)=C(C#N)C1c1ccco1 (centres undefined)	-10%	-29%	-21%	-33	?	-20%
CCOC(=O)c1ccc(NC(=O)CSc2nccn2-c2ccc(OCC)cc2)cc1	-24%	-6%[46.1 µM]	?	-21	2%[46.1 µM]	-29%
O=C(c1cccc(S(=O)(=O)NCc2ccccc2)c1)N1CCN(Cc2ccccc2)CC1	-8%	-17%	-18%	-97*	14%	·
Cc1ccc(O)c(C(CC(=O)NCc2cccnc2)c2ccccc2)c1 (centres undefined)	2%	2%	-20%	-19	?	7%
Cc1ccc(C)n1-c1nn(S(=O)(=O)c2ccccc2)c2cccc(F)c12	6%	-9%[46.1 µM]	-24%	-32	?	-10%
COc1ccc(CCNc2ncnc3cc(OC)c(OC)cc23)cc1OC	-21%	?	20µM*	-21	?	i
Cc1cc(C)nc(NC(=O)c2c(F)c(F)c(F)c(C(=O)Nc3cc(C)cc(C)n3)c2F)c1	·	·	25µM*	-15	·	·
COc1ccc(NC(=O)C2CC23CCN(Cc2cccc4ncccc24)CC3)cc1Cl (centres undefined)	-14%	·	-18%	·	·	-18%
Cc1ccc(NS(=O)(=O)c2cccc(C(=O)NC3CCN(Cc4ccccc4)CC3)c2)cc1	?	-12%	-28%	?	?	?
O=C(C[n+]1cc(Br)cc2ccccc21)c1ccc(Br)cc1	1%	3%[46.1 µM]	0%	141	?	-8%
COC(=O)c1sccc1S(=O)(=O)N1CCN(c2cccc(C)c2)C(C)C1 (centres undefined)	-5%	?	-23%	3	·	-3%
O=C(c1cc(-c2ccccc2)on1)N1CCOc2ccc(CN3CCOCC3)cc2C1	0%	·	3%	·	·	-14%
CNCCCC1Sc2ccccc2Oc2ccccc21 (centres undefined)	-30%	?	?	14	?	?
Oc1cccc(Nc2c3ccccc3nc3ccccc23)c1	10µM*	·	?	-100*	·	?

Bioassay records: PubChem, National Center for Advancing Translational Sciences (NCATS)
